Source: PubChem BioAssay (NCATS)
Inconclusive results are not listed. A call without a number means that no potency is given here. Calls of active or inactive are those of the source. Calls come from the whole dose curve; as a rule, active = well fitted cell-killing curve with a large enough effect; inconclusive = small, poorly fitted or top-dose-only effect; inactive = flat fitted curve, though single readings scatter.

Assay: Cell Viability - LYMP2-017 (AID 972); note: nearly all actives have a fitted effect of over 55% in size
Details: LYMP2-017 lymphoblastoid cell viability; series mostly up to 92.2 µM
From the text: NIH Chemical Genomics Center [NCGC]
NIH Molecular Libraries Screening Centers Network [MLSCN]
National Institutes of Environmental Health Sciences [NIEHS]
National Toxicology Program [NTP]
We have developed a 1536-well cell-based assay for quantitative high throughput screening (qHTS) against a number of cell lines to determine in vitro cytotoxicity of small molecules. This particular assay uses a human lymphoblastoid cell line (LYMP2-017) purchased from Coriell Institute for Medical Research.
NCGC Assay Protocol Summary:
The CellTiter-Glo luminescent cell viability assay (Promega) is a homogeneous method to measure the number of viable cells in culture. The end point readout of this assay is based on quantitation of intracellular ATP, an indicator of metabolic activity, using the luciferase reaction. Luciferase catalyzes the oxidation of beetle Luciferin to oxyluciferin and light in the presence of ATP. The luminescent signal is proportional to amount of ATP present.
Using the CellTiter-Glo luminescent cell viability assay, the amount of cellular ATP was measured in the lymphoblastoid cell line with complete culture medium following compound treatment for 24 hours. The assay was performed in opaque white Kalypsys 1536-well plates. In the screen, tetraoctylammonium bromide was used as positive control. Library compounds were measured for their ability to cause acute toxicity in the cell line, as reflected by a decrease in intracellular ATP levels, in a concentration-dependent manner. […] AC50 values were determined from concentration-response data modeled with the standard Hill equation.
qHTS protocol for CellTiter Glo lymphoblastoid cellular assay
[Step] [Parameter] [Value] [Description]
1. Reagent; 5 uL; 2500 lymphoblastoid cells/well
2. Time; 5 hr; 37 C incubation
4. Controls; 23 nL; Tetraoctylammonium bromide 6.4pM to 92 uM
5. Time; 24 hr; 37 C incubation
6. Reagent; 5 uL; CellTiter Glo reagent
7. Time; 30 min; Room Temperature
8. Detection; Luminescence; Viewlux plate reader
Keywords: cell viability, cytotoxicity, lymphoblastoid cell line, luminescence, NTPHTS, NTPHTS_NCGC, NIEHS, DSSTox, MLSMR, MLSCN, NIH Roadmap, qHTS, NCGC
Potency is the fitted concentration of half-maximal effect.

Compound | Potency
CCCCC(CC)COC(=O)c1ccc(C(=O)OCC(CC)CCCC)c(C(=O)OCC(CC)CCCC)c1 (stereo not given) | inactive
CCC#N | inactive
COc1c(C(C)(C)C)cc([N+](=O)[O-])c(C)c1[N+](=O)[O-] | inactive
C(CCOCC1CO1)COCC1CO1 (stereo not given) | inactive
CC(C)(OOC(C)(C)c1ccccc1)c1ccccc1 | inactive
C/C=C/CC#N | inactive
COc1ccc(C=O)cc1 | inactive
CCN(N=O)C(N)=O | inactive
ClC=CCl | inactive
Nc1ccc(Cc2ccc(N)cc2)cc1 | inactive
C=CC(=O)OCCN(C)C | inactive
Nc1ccc(-c2ccc(N)cc2)cc1 | inactive
Cc1ccccc1[N+](=O)[O-] | inactive
CC(=O)CCC(C)=O | inactive
CC(=O)NNc1ccccc1 | inactive
CCCC[N+](=O)[O-] | inactive
O=[N+]([O-])c1ccccc1-c1ccccc1 | inactive
c1ccc(OCC2CO2)cc1 (stereo not given) | inactive
CCN(CC)N=O | inactive
OCCOCCO | inactive

Compound | Potency
Clc1ccc(Cl)c(Cl)c1 | inactive
O=Cc1ccc(Cl)cc1Cl | inactive
CCCCCC[N+](=O)[O-] | inactive
ClC(Cl)C(Cl)Cl | inactive
Cc1ccc(N)cc1N | inactive
Nc1ccc(Cc2ccc(N)c(Cl)c2)cc1Cl | inactive
CC(C#N)CCC#N (stereo not given) | inactive
N#CCCCCC#N | inactive
COC(=O)Nc1cccc(OC(=O)Nc2cccc(C)c2)c1 | inactive
C=CCc1cc(OC)c2c(c1)OCO2 | inactive
Brc1cccc(-c2ccccc2)c1 | inactive
c1ccc(Nc2ccc(Nc3ccccc3)cc2)cc1 | inactive
O=[N+]([O-])c1ccc(Cl)c(Cl)c1Cl | inactive
Cc1cc(N=Nc2ccccc2C)ccc1N | inactive
ClCCOCCCl | inactive
O=C(O)CBr | inactive
OC[P+](CO)(CO)CO | 12.6 µM (active)
Nc1ccc(Cl)c(Cl)c1 | inactive
CN(C)c1ccccc1 | inactive
CN(C)C(=O)Nc1cccc(C(F)(F)F)c1 | inactive
